# Reference: the supplement of paper PMC10681739
# Legend:
# ETS1 = target: T1, ETS1 (UniProt P14921); test: ETS1 binding intensity (PBM fluorescence), ETS1 alone (arbitrary fluorescence units); higher = stronger binding; conditions: ETS1 concentration 1 nM; RUNX1 concentration 0 nM
# T1 sequence: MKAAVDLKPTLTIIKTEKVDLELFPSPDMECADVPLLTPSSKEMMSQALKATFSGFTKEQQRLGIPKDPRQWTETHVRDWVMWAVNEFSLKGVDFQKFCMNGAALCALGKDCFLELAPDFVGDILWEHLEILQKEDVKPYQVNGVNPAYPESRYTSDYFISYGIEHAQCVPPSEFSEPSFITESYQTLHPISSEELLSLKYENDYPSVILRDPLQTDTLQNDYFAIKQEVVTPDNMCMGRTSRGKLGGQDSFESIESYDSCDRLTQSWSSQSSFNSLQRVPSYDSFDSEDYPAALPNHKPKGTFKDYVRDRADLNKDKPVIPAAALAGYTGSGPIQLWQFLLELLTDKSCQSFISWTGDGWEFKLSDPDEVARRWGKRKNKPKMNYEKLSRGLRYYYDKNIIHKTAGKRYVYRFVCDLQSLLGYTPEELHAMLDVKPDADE
# RUNX1 [1] = target: RUNX1 (UniProt Q01196); test: RUNX1 binding intensity (PBM fluorescence), RUNX1 alone (arbitrary fluorescence units); higher = stronger binding; conditions: RUNX1 concentration 2 nM; ETS1 concentration 0 nM
# Method: (§1)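 Cooperative gcPBM on 36-bp genomic probes with neighbouring ETS1 and RUNX1 sites. Recombinant human RUNX1 (2 nM) was incubated alone or with ETS1 (25 nM) and detected with anti-RUNX1 antibody plus Alexa488 secondary. Values are medians over 4 replicate spots; the RUNX1+ETS1 data were normalised to the RUNX1-only data. The probes sit in constant array flanks that are not printed.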
# RUNX1 [2] = target: RUNX1 (UniProt Q01196); test: RUNX1 binding intensity (PBM fluorescence) in presence of ETS1, normalised to RUNX1-only experiment (arbitrary fluorescence units); higher = stronger binding; conditions: RUNX1 concentration 2 nM; ETS1 concentration 25 nM
# Method: as §1
# 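Wherever RUNX1 binding intensity (PBM fluorescence) in presence of ETS1, normalised to RUNX1-only experiment is given: Full-length recombinant human ETS1 or RUNX1 bound to double-stranded 36-bp genomic probes on microarrays, detected by protein-specific primary antibody and Alexa488 secondary, spot fluorescence as median of four replicate spots.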
# 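Wherever RUNX1 binding intensity (PBM fluorescence), RUNX1 alone is given: Full-length recombinant human RUNX1 bound to double-stranded 36-bp genomic probes on a high-density microarray, scored as Alexa488 fluorescence per spot via anti-RUNX1 antibody, median of four replicate spots.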
# RUNX1, sequence (Q01196 whole entry): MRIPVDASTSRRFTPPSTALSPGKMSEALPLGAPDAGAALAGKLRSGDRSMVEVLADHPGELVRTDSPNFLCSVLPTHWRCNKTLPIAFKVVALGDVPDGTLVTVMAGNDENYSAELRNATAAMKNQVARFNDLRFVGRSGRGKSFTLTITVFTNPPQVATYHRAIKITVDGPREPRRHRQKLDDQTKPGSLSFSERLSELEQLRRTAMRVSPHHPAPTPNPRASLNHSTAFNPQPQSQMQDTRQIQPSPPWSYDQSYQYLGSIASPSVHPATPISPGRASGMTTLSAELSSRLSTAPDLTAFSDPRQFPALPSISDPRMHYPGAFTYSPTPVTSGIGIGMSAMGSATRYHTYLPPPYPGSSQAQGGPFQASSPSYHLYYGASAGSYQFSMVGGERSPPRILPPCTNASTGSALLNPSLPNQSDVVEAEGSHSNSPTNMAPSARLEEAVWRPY
Sequence,ETS1 binding intensity (ETS1),RUNX1 binding intensity (RUNX1 [1]),RUNX1 binding intensity (RUNX1 [2])
AAAGCATTTCCTGCCTTGACTTAACCACAAGACAGG,1880,1460,4320
CCTGTTTCCTGCCATCTGCCCTTCCTTTGTGGTCAA,774,3310,6290
ACGGGGAAGAACGGAAGTGGTTTCCATGATGGTCTG,6420,831,4470
CCATCCAGGAAGCTTATGGTGCAACCGCAGTGTGCC,483,943,1620
TGGGGACCACTGTCAGGATGTGGTCACTGGAGTCAC,1020,831,1540
TCCTATATACTTCCGTTTGCCTCGCGGTTTCTTTCT,1300,2730,4520
GACACAAGCCTCACAGGATGTGGTCAAAGAAGGTTG,3830,762,3910
CGAGCTCGGTGTTCCGCTTTTTGTGGGCCGGGTGGG,467,1080,903
GTGCAGACAGGAAATAGCTGCTCTGCGGCAGCCCGA,5830,752,1070
TGAGCCTTGGAAGGAAATGATTCACCACAATACTGT,741,831,867
CAAGCCAACATCCTGACAGTTTAGAAACCACAGGAG,464,779,1300
CGGGAGGGGCAGGAAGCGGACTGCGGTGGGGAAGGG,2770,939,1470
CCTGCAGCAACAGGATGTGGTTTGAAAGGATGAAAG,7250,778,6460
TTCTATCCTGCCTTGCATGTCTTTAACCACACTGAG,396,1800,1720
GCACTGTAGGCAGGATGTGGGCAGGGGAAACTCAGG,3720,827,2870
AGCAGGTATACCACTTCCTGTGGTTATCATTTGAGG,2330,966,6540
AATCTGAAACAGGAAATAAGTCTGTGGTTGTGTGTT,7070,833,1540
GGAAAAGGAAGTGGCTTTGACTTGCGGGCAGGGAGA,1020,733,2560
ACTACAGGAGGAAACTACAGCCTAAACCACATGCAA,510,975,892
AGGGAACAGGAAATGCAAAAAACCACAAGGGACAAG,2100,2050,15800
AGCCTACATCCTGCACTGCTTAACCACAGCCCGCCT,509,1960,5470
GCGCCCTCCAGGAAACGCCGCGGTTTACTGTCTGCC,1120,912,1910
TTCAACAGGATGTGGGAACTTGACTCTCGCCGCAAA,3560,737,3720
AACAGGAAGTGGTCTTAGAGATCATGCGGTTCAGAG,2220,787,2350
TGTGTATGAGAACGGATATAGGTGGTTTTATAAGGA,1890,756,941
CTCTGGCAGGAAGCTCTGAGGGCTAAACCACAAAAA,1110,989,1820
GGGACAGACTCTCCAGGATGTGGTTGGATTTTGGGC,1520,754,1040
CAGTGAACAGTTTCCTGTTCCTGTGGTTTTGACTTT,1230,1420,3980
